# Results filed as inconclusive are left out. The source made the active and inactive calls. How the source made its calls, unless noted: active means hit-call score of the fitted dose curve at least 0.9, where 1 is the maximum; inactive means score below 0.9.
# Tests used:
# [1] = molecular target: human CYP19A1, CYP19A1 (gene 1588) (UniProt P11511); assay: NVS_ADME_hCYP19A1: NovaScreen (NVS) CYP450-related Enzyme Activity (ADME) Assay for human CYP19A1 (AID 2283098; active means hit-call score of the fitted dose curve at least 0.9, where 1 is the maximum;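 on AC50: potency for inhibitors seen as loss of fluorescent enzyme signal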)
# Sequence of human CYP19A1, CYP19A1 (gene 1588) (P11511 whole entry, looked up): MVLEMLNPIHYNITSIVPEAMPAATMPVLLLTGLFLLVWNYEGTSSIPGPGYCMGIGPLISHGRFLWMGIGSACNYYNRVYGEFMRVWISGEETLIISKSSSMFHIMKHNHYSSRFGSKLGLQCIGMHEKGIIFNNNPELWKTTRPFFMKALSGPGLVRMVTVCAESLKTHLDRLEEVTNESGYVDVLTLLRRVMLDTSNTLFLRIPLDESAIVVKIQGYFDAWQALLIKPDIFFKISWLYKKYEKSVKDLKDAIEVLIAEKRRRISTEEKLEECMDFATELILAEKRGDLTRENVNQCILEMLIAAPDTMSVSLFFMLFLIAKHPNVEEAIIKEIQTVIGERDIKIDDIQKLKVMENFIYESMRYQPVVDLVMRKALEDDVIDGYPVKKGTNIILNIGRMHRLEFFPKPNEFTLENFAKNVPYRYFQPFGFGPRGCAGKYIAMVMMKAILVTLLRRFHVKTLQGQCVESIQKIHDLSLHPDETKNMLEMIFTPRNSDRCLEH
# How it was run: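 Cell-free enzyme assay with recombinant protein and a specific fluorogenic substrate, read by fluorescence intensity 0.5 h after dosing. Primary screen ran in duplicate at 10 uM; actives were retested in concentration series. Loss of signal versus acetonitrile baseline.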
# [2] = molecular target: human CYP2D6, CYP2D6 (gene 1565) (UniProt P10635); assay: NVS_ADME_hCYP2D6: NovaScreen (NVS) CYP450-related Enzyme Activity (ADME) Assay for human CYP2D6 (AID 2283107; active means hit-call score of the fitted dose curve at least 0.9, where 1 is the maximum)
# Sequence of human CYP2D6, CYP2D6 (gene 1565) (P10635 whole entry, looked up): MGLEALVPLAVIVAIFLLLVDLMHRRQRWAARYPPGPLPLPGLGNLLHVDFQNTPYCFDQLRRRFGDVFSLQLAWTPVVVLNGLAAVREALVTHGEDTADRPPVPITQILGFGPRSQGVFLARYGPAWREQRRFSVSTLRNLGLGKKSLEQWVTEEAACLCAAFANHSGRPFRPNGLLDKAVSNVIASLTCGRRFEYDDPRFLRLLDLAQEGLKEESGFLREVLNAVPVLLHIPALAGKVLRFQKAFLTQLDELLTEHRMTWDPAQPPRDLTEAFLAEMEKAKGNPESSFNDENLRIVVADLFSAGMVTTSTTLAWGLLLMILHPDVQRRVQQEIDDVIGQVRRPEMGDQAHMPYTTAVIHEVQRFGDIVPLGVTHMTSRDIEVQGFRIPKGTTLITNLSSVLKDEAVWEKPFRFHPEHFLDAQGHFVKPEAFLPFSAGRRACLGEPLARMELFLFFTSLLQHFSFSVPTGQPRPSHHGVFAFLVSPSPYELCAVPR
# How it was run: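 Cell-free assay using recombinant human CYP2D6 expressed in insect cells, with a fluorogenic substrate read after 1 h. Primary screen in duplicate at 10 uM; actives followed up in concentration series. Loss of signal fitted relative to acetonitrile.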
# [3] = molecular target: human CYP2C9, CYP2C9 (gene 1559) (UniProt P11712); assay: NVS_ADME_hCYP2C9: NovaScreen (NVS) CYP450-related Enzyme Activity (ADME) Assay for human CYP2C9 (AID 2283108; active means hit-call score of the fitted dose curve at least 0.9, where 1 is the maximum)
# Sequence of human CYP2C9, CYP2C9 (gene 1559) (P11712 whole entry, looked up): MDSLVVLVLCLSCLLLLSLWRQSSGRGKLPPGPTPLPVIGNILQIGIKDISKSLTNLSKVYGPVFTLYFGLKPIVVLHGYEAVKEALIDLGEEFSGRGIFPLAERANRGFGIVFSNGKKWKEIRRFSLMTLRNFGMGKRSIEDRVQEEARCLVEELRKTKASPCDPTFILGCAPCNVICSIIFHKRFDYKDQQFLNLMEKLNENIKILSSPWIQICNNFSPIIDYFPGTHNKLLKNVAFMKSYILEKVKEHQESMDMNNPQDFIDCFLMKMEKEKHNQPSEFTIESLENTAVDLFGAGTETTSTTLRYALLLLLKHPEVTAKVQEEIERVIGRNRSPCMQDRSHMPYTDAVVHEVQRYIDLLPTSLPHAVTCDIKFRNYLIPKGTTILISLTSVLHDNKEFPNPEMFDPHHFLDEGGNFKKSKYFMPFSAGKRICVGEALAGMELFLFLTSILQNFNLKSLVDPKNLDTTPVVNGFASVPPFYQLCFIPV
# How it was run: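 Cell-free assay of recombinant human CYP2C9 produced in Sf9 cells, with enzyme activity read by fluorescence intensity 0.75 h after compound addition. Loss of signal versus an acetonitrile negative control indicates inhibition. Primary screen used 10 uM in duplicate; actives were retested in concentration series.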
# [4] = read-out: Monocyte Chemoattractant Protein-1 (MCP1), CCL2 (gene 6347); assay: BSK_LPS_MCP1: BioMAP Diversity Plus: LPS Assay for Monocyte Chemoattractant Protein-1 (MCP1) Biomarker Activity (AID 2283081); settings: primary human HUVEC with PBMC; actives raise or lower the signal;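 on AC50: secreted MCP-1 protein quantified by ELISA in culture supernatant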
# How it was run: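 Human umbilical vein endothelial cells co-cultured with PBMC, LPS-stimulated; secreted MCP-1 measured by ELISA 24 h after compound addition. Bidirectional curve fitting against DMSO baseline; SRB total-protein staining in parallel cultures for cytotoxicity.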
# [5] = read-out: Macrophage colony-stimulating factor (MCSF), CSF1 (gene 1435); assay: BSK_LPS_MCSF: BioMAP Diversity Plus: LPS Assay for Macrophage colony-stimulating factor (MCSF) Biomarker Activity (AID 2283083); settings: primary human HUVEC with PBMC; actives raise or lower the signal
# How it was run: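 HUVEC–PBMC co-culture, M-CSF measured by ELISA 24 h after chemical dosing. Fitted in both directions relative to DMSO as negative control; overt cytotoxicity assessed by SRB total-protein staining in parallel cultures.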
# [6] = read-out: Tissue Factor, F3 (gene 2152); assay: BSK_LPS_TissueFactor: BioMAP Diversity Plus: LPS Assay for Tissue Factor Biomarker Activity (AID 2283084); settings: primary human HUVEC with PBMC; actives raise or lower the signal
# How it was run: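 Human umbilical vein endothelial cells co-cultured with PBMC were dosed with compound. Cell-surface CD142 was measured by ELISA 24 h later. Activity was fitted bidirectionally against DMSO, with SRB total-protein staining in parallel cultures for cytotoxicity.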
# [7] = read-out: Tumor necrosis factor (Homo sapiens) (UniProt P01375); assay: BSK_LPS_TNFa: BioMAP Diversity Plus: LPS Assay for Tumour Necrosis Factor alpha (TNFa) Biomarker Activity (AID 2283085); settings: primary human HUVEC with PBMC; actives raise or lower the signal
# How it was run: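 Human umbilical vein endothelial cells co-cultured with PBMC were exposed to test chemical and TNFa measured by ELISA 24 h after dosing. Bidirectional curve fitting was done relative to DMSO as negative control and baseline.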
# [8] = read-out: Vascular cell adhesion molecule 1 (VCAM1), VCAM1 (gene 7412); assay: BSK_LPS_VCAM1: BioMAP Diversity Plus: LPS Assay for Vascular cell adhesion molecule 1 (VCAM1) Biomarker Activity (AID 2283086); settings: primary human HUVEC with PBMC; actives raise or lower the signal
# How it was run: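 Human umbilical vein endothelial cells co-cultured with peripheral blood mononuclear cells under LPS stimulation were exposed to test chemical for 24 h. VCAM-1 levels were then measured by ELISA, with bidirectional curve fitting relative to DMSO as negative control and baseline.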
# [9] = read-out: CD38, CD38 (gene 952); assay: BSK_SAg_CD38: BioMAP Diversity Plus: SAg Assay for CD38 Biomarker Activity (AID 2283087); settings: primary human HUVEC with PBMC; actives raise or lower the signal
# How it was run: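 Fluorescence ELISA of cell-surface CD38 served as the read-out, with either increase or decrease fitted against DMSO controls. Cells were a human umbilical vein endothelium plus PBMC co-culture under SEB/TSST-1 stimulation, measured 24 h after dosing.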
# [10] = read-out: CD40, CD40 (gene 958); assay: BSK_SAg_CD40: BioMAP Diversity Plus: SAg Assay for CD40 Biomarker Activity (AID 2283088); settings: primary human HUVEC with PBMC; actives raise or lower the signal
# How it was run: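 HUVEC plus PBMC co-culture, superantigen-activated, with CD40 read by ELISA 24 h after dosing. Curves fitted in both directions against DMSO. Overt cytotoxicity checked by parallel SRB total-protein staining.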
# [11] = read-out: Monocyte Chemoattractant Protein-1 (MCP1), CCL2 (gene 6347); assay: BSK_SAg_MCP1: BioMAP Diversity Plus: SAg Assay for Monocyte Chemoattractant Protein-1 (MCP1) Biomarker Activity (AID 2283090); settings: primary human HUVEC with PBMC; actives raise or lower the signal
# How it was run: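 MCP-1 levels in the endothelial–PBMC SAg co-culture were quantified by ELISA at 24 h post-dosing; both increases and decreases versus DMSO scored. Cytotoxicity monitored by SRB total protein in parallel cultures.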
# [12] = read-out: E-selectin (Homo sapiens) (UniProt P16581); assay: BSK_SAg_Eselectin: BioMAP Diversity Plus: SAg Assay for Eselectin Biomarker Activity (AID 2283091); settings: primary human HUVEC with PBMC; actives raise or lower the signal
# How it was run: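 Human umbilical vein endothelial cells co-cultured with peripheral blood mononuclear cells, SAg system. E-selectin is measured by ELISA 24 h after dosing and fitted bidirectionally against DMSO. Cytotoxicity is checked by SRB staining of parallel cultures.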
# [13] = read-out: Monokine induced gamma interferon (MIG), CXCL9 (gene 4283); assay: BSK_SAg_MIG: BioMAP Diversity Plus: SAg Assay for Monokine induced gamma interferon (MIG) Biomarker Activity (AID 2283092); settings: primary human HUVEC with PBMC; actives raise or lower the signal
# How it was run: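 HUVEC plus human PBMC co-culture, chemicals dosed and MIG (CXCL9) quantified by ELISA at 24 h. Bidirectional curve fitting against DMSO as negative control and baseline, so both gain and loss of signal count as activity.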
# [14] = BSK_SAg_PBMCCytotoxicity: PBMC Cytotoxicity Assessment in the BioMAP Diversity Plus: SAg Assay (AID 2283093); settings: primary human HUVEC with PBMC;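 further: PBMC viability measured as Alamar Blue reduction fluorescence at 546/580 nm; fitted both ways against DMSO so a hit may be loss or gain of signal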;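 on AC50: PBMC superantigen activated with SEB plus TSST-1 one hour after compound addition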
# How it was run: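 Human umbilical vein endothelial cells co-cultured with PBMC; PBMC (75,000/well) pre-treated with compound 1 h, then activated with SEB and TSST-1 (20 ng/mL final each) for 90 h. Alamar Blue added 6 h, fluorescence 546/580 nm; bidirectional fit versus DMSO.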
# [15] = read-out: Interleukin-8 (IL8), CXCL8 (gene 3576); assay: BSK_SAg_IL8: BioMAP Diversity Plus: SAg Assay for Interleukin-8 (IL8) Biomarker Activity (AID 2283094); settings: primary human HUVEC with PBMC; actives raise or lower the signal
# How it was run: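 Human umbilical vein endothelial cells co-cultured with peripheral blood mononuclear cells; IL-8 measured by ELISA 24 h after chemical dosing. Bidirectional concentration-response fitting used DMSO as negative control and activity baseline.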
# [16] = BSK_SAg_Proliferation: Cell Proliferation Assessment in the BioMAP Diversity Plus: SAg Assay (AID 2283095); settings: primary human HUVEC with PBMC;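 further: relative cell number as total protein by SRB absorbance in sub-confluent culture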
# How it was run: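 Human umbilical vein endothelial cells co-cultured with peripheral blood mononuclear cells; total protein measured by sulforhodamine B staining (0.1% SRB after 10% TCA fixation), absorbance at 560 nm, at 96 h. Bidirectional fit against DMSO baseline.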
# [17] = BSK_SAg_SRB: Viability Assessment in the BioMAP Diversity Plus: SAg Assay (AID 2283096); settings: primary human HUVEC with PBMC;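 further: cells read one day after compound addition; hits may be either gain or loss of signal compared with DMSO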
# How it was run: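 Endothelial/PBMC primary human co-culture; compound 24 h; fix 10% TCA, stain 0.1% SRB, A560; protein content as cytotoxicity proxy; bidirectional curve fit, DMSO = baseline.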
# [18] = molecular target: Cytochrome P450 3A4 (Homo sapiens) (UniProt P08684); assay: NVS_ADME_hCYP3A4: NovaScreen (NVS) CYP450-related Enzyme Activity (ADME) Assay for human CYP3A4 (AID 2283110; active means hit-call score of the fitted dose curve at least 0.9, where 1 is the maximum)
# Sequence of Cytochrome P450 3A4 (Homo sapiens) (P08684 whole entry, looked up): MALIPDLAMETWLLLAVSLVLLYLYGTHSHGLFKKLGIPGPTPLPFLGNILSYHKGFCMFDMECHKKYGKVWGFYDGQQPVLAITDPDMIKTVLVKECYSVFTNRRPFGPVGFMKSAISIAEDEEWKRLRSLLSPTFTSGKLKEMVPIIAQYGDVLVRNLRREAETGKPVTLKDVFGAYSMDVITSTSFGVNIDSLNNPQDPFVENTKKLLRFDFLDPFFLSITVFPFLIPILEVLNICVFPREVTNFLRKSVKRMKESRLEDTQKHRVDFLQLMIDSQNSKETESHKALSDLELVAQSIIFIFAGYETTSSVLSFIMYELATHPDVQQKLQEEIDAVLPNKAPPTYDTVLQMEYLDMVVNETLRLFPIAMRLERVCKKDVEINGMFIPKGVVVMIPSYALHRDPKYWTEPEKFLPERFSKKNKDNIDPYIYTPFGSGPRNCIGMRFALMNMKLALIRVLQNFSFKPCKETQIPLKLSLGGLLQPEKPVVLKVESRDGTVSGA
# How it was run: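 Cell-free assay using insect-cell-expressed human CYP3A4 with a fluorogenic substrate; fluorescence intensity was read 0.33 hour after dosing. Loss of signal relative to acetonitrile vehicle indicated inhibition. Primary single-concentration screen at 10 uM, in duplicate, then concentration series.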
# Sequence of E-selectin (Homo sapiens) (P16581 whole entry, looked up): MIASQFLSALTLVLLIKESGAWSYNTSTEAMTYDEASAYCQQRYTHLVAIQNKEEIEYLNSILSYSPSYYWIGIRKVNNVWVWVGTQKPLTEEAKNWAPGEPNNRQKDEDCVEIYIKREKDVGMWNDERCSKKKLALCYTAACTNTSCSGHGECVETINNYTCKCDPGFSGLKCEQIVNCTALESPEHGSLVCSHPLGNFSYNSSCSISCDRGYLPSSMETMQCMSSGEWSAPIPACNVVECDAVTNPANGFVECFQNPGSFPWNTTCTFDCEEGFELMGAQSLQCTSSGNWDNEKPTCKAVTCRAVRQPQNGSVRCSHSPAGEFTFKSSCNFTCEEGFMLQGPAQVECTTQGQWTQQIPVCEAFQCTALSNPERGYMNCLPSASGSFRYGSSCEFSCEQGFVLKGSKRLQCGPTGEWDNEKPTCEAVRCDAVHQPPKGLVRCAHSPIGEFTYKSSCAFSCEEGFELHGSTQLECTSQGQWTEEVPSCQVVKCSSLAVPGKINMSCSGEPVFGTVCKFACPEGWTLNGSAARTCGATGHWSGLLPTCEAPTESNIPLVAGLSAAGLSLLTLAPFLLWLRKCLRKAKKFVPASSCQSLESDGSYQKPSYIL
# Sequence of Tumor necrosis factor (Homo sapiens) (P01375 whole entry, looked up): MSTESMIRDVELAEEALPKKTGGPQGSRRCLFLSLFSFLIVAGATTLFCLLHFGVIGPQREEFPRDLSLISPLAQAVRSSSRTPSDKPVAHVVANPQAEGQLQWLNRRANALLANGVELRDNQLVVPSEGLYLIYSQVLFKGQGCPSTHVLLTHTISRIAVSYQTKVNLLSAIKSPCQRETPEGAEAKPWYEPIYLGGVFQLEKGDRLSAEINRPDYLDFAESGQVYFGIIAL
smiles,measurement,setting,value
CCCCCCCCCCCCCCCC(=O)OC[C@H](O)[C@H]1OC(=O)C(O)=C1O,AC50,[1],2.33 µM (active)
Nc1ccc(F)c([N+](=O)[O-])c1,outcome,[2],inactive
same,outcome,[3],inactive
CN(C)CCCN,outcome,[1],inactive
CCC(=O)OCc1ccccc1,outcome,[4],inactive
same,outcome,[5],inactive
same,outcome,[6],inactive
same,outcome,[7],inactive
same,outcome,[8],inactive
same,outcome,[9],inactive
same,outcome,[10],inactive
same,outcome,[11],inactive
same,outcome,[12],inactive
same,outcome,[13],inactive
same,outcome,[14],inactive
same,outcome,[15],inactive
same,outcome,[16],inactive
same,outcome,[17],inactive
CC1(C)[C@H]2CC[C@]1(C)[C@H](O)C2,outcome,[18],inactive
CNC[C@H](O)c1cccc(O)c1,outcome,[4],inactive
same,outcome,[5],inactive
same,outcome,[6],inactive
same,outcome,[7],inactive
same,outcome,[8],inactive
same,outcome,[9],inactive
same,outcome,[10],inactive
same,outcome,[11],inactive
same,outcome,[12],inactive
same,outcome,[13],inactive
same,outcome,[14],inactive
same,outcome,[15],inactive
same,outcome,[16],inactive
same,outcome,[17],inactive
CCCCCCCCCCCCCOS(=O)(=O)O,outcome,[1],inactive
O=P(c1ccccc1)(c1ccccc1)c1ccccc1,outcome,[4],inactive
same,outcome,[5],inactive
same,outcome,[6],inactive
same,outcome,[7],inactive
same,outcome,[8],inactive
same,outcome,[9],inactive
same,outcome,[10],inactive
same,outcome,[11],inactive
same,outcome,[12],inactive
same,outcome,[13],inactive
same,outcome,[14],inactive
same,outcome,[15],inactive
same,outcome,[16],inactive
same,outcome,[17],inactive
same,AC50,[3],3.19 µM (active)
O=C(O)C[C@H](O)C[C@H](O)/C=C/c1c(C2CC2)nc2ccccc2c1-c1ccc(F)cc1,outcome,[4],inactive
same,outcome,[5],inactive
same,outcome,[6],inactive
same,AC50,[7],3.17 µM (active)
same,outcome,[8],inactive
same,outcome,[9],inactive
same,AC50,[10],0.216 µM (active)
same,outcome,[11],inactive
same,AC50,[12],0.00197 µM (active)
same,outcome,[13],inactive
same,outcome,[14],inactive
same,AC50,[15],0.0041 µM (active)
same,AC50,[16],0.756 µM (active)
same,AC50,[17],0.104 µM (active)
CCCCCCCCCC=O,outcome,[4],inactive
same,outcome,[5],inactive
same,outcome,[6],inactive
same,outcome,[7],inactive
same,outcome,[8],inactive
same,AC50,[9],29.3 µM (active)
same,outcome,[10],inactive
same,outcome,[11],inactive
same,AC50,[12],33.6 µM (active)
same,outcome,[13],inactive
same,outcome,[14],inactive
same,outcome,[15],inactive
same,outcome,[16],inactive
same,outcome,[17],inactive
Nc1cc([N+](=O)[O-])ccc1Cl,outcome,[4],inactive
same,outcome,[5],inactive
same,outcome,[6],inactive
same,outcome,[7],inactive
same,outcome,[8],inactive
same,outcome,[9],inactive
same,outcome,[10],inactive
same,outcome,[11],inactive
same,outcome,[12],inactive
same,outcome,[13],inactive
same,outcome,[14],inactive
same,outcome,[15],inactive
same,outcome,[16],inactive
same,outcome,[17],inactive
Cc1ccc(O)c(C(C)(C)C)c1,AC50,[4],33 µM (active)
same,AC50,[5],36.9 µM (active)
same,AC50,[6],30.4 µM (active)
same,AC50,[7],34.8 µM (active)
same,AC50,[8],36.8 µM (active)
same,AC50,[9],37 µM (active)
same,AC50,[10],35.5 µM (active)
same,AC50,[11],36.6 µM (active)
same,AC50,[12],37.5 µM (active)
same,AC50,[13],38.1 µM (active)
same,AC50,[14],35.8 µM (active)
same,AC50,[15],32.8 µM (active)
same,AC50,[16],32 µM (active)
same,AC50,[17],31.9 µM (active)
OC1OC[C@@H](O)[C@H](O)[C@H]1O (stereo partly specified),outcome,[4],inactive
same,outcome,[5],inactive
same,outcome,[6],inactive
same,outcome,[7],inactive
same,outcome,[8],inactive
same,outcome,[9],inactive
same,outcome,[10],inactive
same,outcome,[11],inactive
same,outcome,[12],inactive
same,outcome,[13],inactive
same,outcome,[14],inactive
same,outcome,[15],inactive
same,outcome,[16],inactive
same,outcome,[17],inactive
OC[C@H]1O[C@H](O[C@]2(CCl)O[C@H](CCl)[C@@H](O)[C@@H]2O)[C@H](O)[C@@H](O)[C@H]1Cl,outcome,[4],inactive
same,outcome,[5],inactive
same,outcome,[6],inactive
same,outcome,[7],inactive
same,outcome,[8],inactive
same,outcome,[9],inactive
same,outcome,[10],inactive
same,outcome,[11],inactive
same,outcome,[12],inactive
same,outcome,[13],inactive
same,outcome,[14],inactive
same,outcome,[15],inactive
same,outcome,[16],inactive
same,outcome,[17],inactive
CC(=O)Nc1ccccc1O,outcome,[4],inactive
same,outcome,[5],inactive
same,outcome,[6],inactive
same,outcome,[7],inactive
same,outcome,[8],inactive
same,outcome,[9],inactive
same,outcome,[10],inactive
same,outcome,[11],inactive
same,outcome,[12],inactive
same,outcome,[13],inactive
same,outcome,[14],inactive
same,outcome,[15],inactive
same,outcome,[16],inactive
same,outcome,[17],inactive
CC(C)Oc1ccccc1O,outcome,[4],inactive
same,outcome,[5],inactive
same,outcome,[6],inactive
same,outcome,[7],inactive
same,outcome,[8],inactive
same,outcome,[9],inactive
same,outcome,[10],inactive
same,outcome,[11],inactive
same,outcome,[12],inactive
same,outcome,[13],inactive
same,outcome,[14],inactive
same,outcome,[15],inactive
same,outcome,[16],inactive
same,outcome,[17],inactive

# Source: PubChem BioAssay (EPA / NIEHS)
